Screening data as filed in PubChem BioAssay.
Most compounds without a hit are left out; they make up all but 4.6% or so of the library.
TIM10 inh – growth inhibitors of isogenic TIM10 control yeast, primary screen, counter-screen for tim10-1 yeast inhibitor project, luminescence, uHTS. S. cerevisiae TIM10 strain growth, BacTiter-Glo luminescence, 24 h. inhibition, % at 10 µM. 330,000 tested, 1.4% active. AID 463195, 2010;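 active = inhibition of 40% or more at the single tested concentration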;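 note: wild-type TIM10 isogenic control strain grown at permissive 25 °C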
PfHsp90 set2 – growth inhibition of PfHsp90-expressing yeast, primary screen, antimalarial PfHsp90 inhibitor project, S. cerevisiae, BacTiter-Glo luminescence, single point, set 2 | BacTiter-Glo ATP, 48 h; yeast lacking PDR1 and PDR3 efflux regulators | inhibition, % at 9.4 µM | AID 504621, 2011 | 310,000 tested, 0.32% active;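 active = every replicate shows inhibition above about 80%, whatever the replicate mean, limit read from the data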;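 note: 0% = DMSO neutral controls and 100% = 20 µM radicicol positive controls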
V-ATPase pH – regulators of yeast V-ATPase proton pumping, primary screen, pHLuorin cytosolic pH fluorescence; S. cerevisiae; response, % at 10 µM; 350,000 tested, 0.37% active; in the data active = response mostly above about 7.3%, no sharp cut-off; inactive = mostly below about 5.4%; note: actives read high
SKKanGAS inh – S. pyogenes SKKanGAS growth inhibitors in kanamycin, primary screen, streptokinase expression inhibitor project, SKKanGAS strain, BacTiter-Glo luminescence. 6 h. inhibition, % at 7.5 µM. 300,000 tested, 1.3% active. AID 1662, 2009;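 active = mean replicate score, as percent of positive control median, at least 50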;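 note: strain carries kanamycin resistance gene driven by streptokinase promoter and grows in 40 µg/ml kanamycin; loss of luminescence reflects streptokinase promoter inhibition or plain growth inhibition; 0% = median of DMSO wells and 100% = positive control at its reference dose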
tim23-1 inh – growth inhibitors of tim23-1 mutant yeast, primary screen, luminescence, uHTS. inhibition, % at 20 µM. 330,000 tested, 1.3% active. S. cerevisiae tim23-1 growth, BacTiter-Glo luminescence, 24 h. AID 463212, 2010;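 active = growth inhibition of the mutant yeast at or above 50%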;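 note: temperature-sensitive mutant grown at 25 °C; plate controls were DMSO-treated mutant yeast for no effect and medium wells lacking yeast for full effect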
tim10-1 inh – growth inhibitors of tim10-1 mutant yeast, primary screen, luminescence, uHTS. S. cerevisiae tim10-1 ts strain growth, BacTiter-Glo, 24 h. inhibition, % at 20 µM. 330,000 tested, 2.2% active. AID 463190, 2010;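 active = inhibition of at least 40%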;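 note: mutant grown at 25 °C; 0% = DMSO wells with yeast and 100% = wells holding no yeast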
* = called active by the depositor; · = no result given.

SMILES | TIM10 inh | PfHsp90 set2 | V-ATPase pH | SKKanGAS inh | tim23-1 inh | tim10-1 inh
CCN(CC(=O)NC(C)(C)C)C(=O)COc1c(Cl)cc(Cl)c2ccc(C)nc12 | 18.6 | -32.9 | 1.4 | 86.8* | 30.3 | 22.0
CCCc1cc(C(=O)N/N=C/c2cccn2C)cs1 | -0.3 | -11.5 | 6.2 | 1.6 | 42.8 | -7.3
CC(NC(=O)c1ccc(S(=O)(=O)Nc2ccccc2Cl)cc1)c1ccncc1 (stereo not drawn) | -7.5 | 2.6 | 7.9 | · | 0.8 | 6.0
CCN1CCN(Cc2ccc(NC(=O)c3ccc(C)c(NC(=O)C(=O)c4c[nH]c5ccccc45)c3)cc2C(F)(F)F)CC1 | -4.9 | 4.9 | 4.4 | 83.0* | 19.9 | 19.8
O=C(CN1c2ccccc2Sc2ccccc21)NNC(=O)Nc1ccc(Cl)c(Cl)c1 | 13.3 | -17.9 | -4.3 | 57.5* | -2.8 | 11.9
COc1ccc(S(=O)(=O)N2CCN(C(=O)Nc3ccccc3OC)CC2)cc1 | 8.3 | -12.1 | -0.8 | 4.5 | 7.4 | 3.9
Cc1ccc(N2C(=O)CC(N(O)C3CC(=O)N(c4ccc(C)cc4)C3=O)C2=O)cc1 (stereo not drawn) | 4.4 | -6.4 | 1.6 | -1.3 | 11.6 | 12.0
CC1=CC(=O)C=C(C)C1=NOS(=O)(=O)c1ccccc1 | · | 106.5* | 3.6 | -1.5 | · | ·
CC1CCc2c(N3CCC(O)CC3)c(F)cc3c(=O)c(C(=O)O)cn1c23 (stereo not drawn) | 12.2 | -0.6 | 5.5 | · | 18.2 | 7.3
O=C(Nc1ccc(NC(=O)c2cccs2)cc1Cl)c1ccco1 | 18.5 | 7.1 | 1.0 | -0.6 | 34.2 | -11.2
CCn1cc(C(=O)O)c(=O)c2cc(F)c(N3CCNCC3)nc21 | · | -3.6 | 0.2 | · | · | ·
COc1ccc2c(c1)[C@H]1[C@H](CO2)[C@H](c2ccccc2)[C@]2(C)C(=O)Nc3ccc(Cl)cc3C(=O)N12 | · | 136.6* | 3.7 | · | · | ·
C/C(=N\Nc1nc2ccccc2[nH]1)c1ccc2c(c1)OCCO2 | 18.8 | -6.8 | 0.0 | 16.9 | -0.5 | 16.9
O=S(=O)(Nc1nc2ccccc2nc1Nc1cccc(S(=O)(=O)N2CCCCC2)c1)c1ccccc1 | 13.9 | -28.3 | 0.6 | 64.1* | 23.9 | 12.1
O=C(Nc1nc2ccccc2n1CCOc1ccccc1)c1ccco1 | 25.1 | -16.7 | 0.6 | 77.1* | 20.5 | 19.4
O=C(Nc1ncccn1)c1ccc(Cl)c([N+](=O)[O-])c1 | -4.7 | -3.6 | 2.7 | 2.3 | -7.4 | -15.8
OCCNc1nc(Nc2ccc(Cl)cc2)nc(N2CCCC2)n1 | 16.1 | 2.3 | 4.0 | 0.1 | 34.7 | 24.9
Cc1ccc(NS(=O)(=O)c2ccc(Cl)c(NC(=S)NC(=O)C3CCCCC3)c2)cc1Cl | 4.6 | -1.9 | -4.2 | 84.0* | 16.6 | 4.0
COc1ccc(N2CC(C(=O)N/N=C/c3cc([N+](=O)[O-])ccc3O)CC2=O)cc1 (stereo not drawn) | 0.0 | -7.0 | -3.5 | 68.5* | 7.5 | 6.9
COc1ccc(S(N)(=O)=O)cc1C(=O)OCC(=O)N1CCCC(C)C1 (stereo not drawn) | -4.2 | -4.5 | -4.1 | · | 5.8 | 4.3
O=C(Cn1nc(CNc2ccc(Cl)cc2)[n+]2c1CCCCC2)c1ccc(Br)cc1 | 20.7 | 13.1 | -3.3 | 84.0* | 12.4 | 37.0
O=C(Nc1ccc2nn(-c3ccc(F)cc3)nc2c1)c1cccnc1 | 11.9 | 31.0 | 0.5 | -1.6 | 14.1 | -3.4
CC(C)(C)[C@H]1CCC(=O)N([C@H](CSc2ccc(Br)cc2)Cc2ccccc2)CC1 | 5.9 | 10.1 | -0.1 | · | 13.0 | 8.7
O=C(NC1CCCCC1)C1CC(=O)N(Cc2ccccc2)C1 (stereo not drawn) | -2.7 | 5.2 | -2.6 | -0.9 | 6.2 | 14.6
C=CCc1cc(/C=C2/NC(=O)N(CC)C2=O)cc(OCC)c1OCc1ccc(C(=O)O)cc1 | 11.0 | -5.6 | -4.2 | 61.5* | 11.6 | 14.0
CC(C)COC(=O)c1cccc2c1-c1ccccc1/C2=N\O | 25.9 | -24.9 | -1.7 | 73.5* | 8.3 | 33.6
C/C(=N\NC(=O)CSc1nc(C)[nH]c1[N+](=O)[O-])c1ccc(F)cc1 | 7.1 | 0.9 | -1.7 | 56.1* | 11.1 | 3.5
CCc1ccc(C2=NN(c3ccc(S(N)(=O)=O)cc3)C(c3ccc(F)cc3)C2)cc1 (stereo not drawn) | 10.5 | -83.6 | -3.1 | 102.4* | -3.0 | 21.1
